Experimental data: PubChem BioAssay (NCI)
Compounds without any hit were thinned out: in the full panel of roughly 83,000, 20% have a hit.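 Compound tested at a single concentration for 48 hours in 96-well plates; a percent growth value below 10 was scored as active.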 Unmarked numbers belong to inactive results. Calls of active or inactive are those of the source.

What was measured:
Test in all cases: NCI-60 one-dose screen, 48 h (100 = growth as untreated, 0 = no growth, -100 = all killed)
Conditions in all cases: 10 µM unless noted
SR leukemia = tested on: SR leukemia
RPMI-8226 leukemia = tested on: RPMI-8226 leukemia
OVCAR-8 ovarian = tested on: OVCAR-8 ovarian
OVCAR-5 ovarian = tested on: OVCAR-5 ovarian
OVCAR-4 ovarian = tested on: OVCAR-4 ovarian
SK-OV-3 ovarian = tested on: SK-OV-3 ovarian
IGROV1 ovarian = tested on: IGROV1 ovarian
OVCAR-3 ovarian = tested on: OVCAR-3 ovarian
HS 578T breast = tested on: HS 578T breast
NCI/ADR-RES ovarian = tested on: NCI/ADR-RES ovarian
T-47D breast = tested on: T-47D breast
BT-549 breast = tested on: BT-549 breast
MDA-MB-435 melanoma = tested on: MDA-MB-435 melanoma
SW-620 colon = tested on: SW-620 colon
HCT-116 colon = tested on: HCT-116 colon
HCC-2998 colon = tested on: HCC-2998 colon
KM12 colon = tested on: KM12 colon
MCF7 breast = tested on: MCF7 breast

| SMILES | growth (SR leukemia) | growth (RPMI-8226 leukemia) | growth (OVCAR-8 ovarian) | growth (OVCAR-5 ovarian) | growth (OVCAR-4 ovarian) | growth (SK-OV-3 ovarian) | growth (IGROV1 ovarian) | growth (OVCAR-3 ovarian) | growth (HS 578T breast) | growth (NCI/ADR-RES ovarian) | growth (T-47D breast) | growth (BT-549 breast) | growth (MDA-MB-435 melanoma) | growth (SW-620 colon) | growth (HCT-116 colon) | growth (HCC-2998 colon) | growth (KM12 colon) | growth (MCF7 breast) |
| --- | --- | --- | --- | --- | --- | --- | --- | --- | --- | --- | --- | --- | --- | --- | --- | --- | --- | --- |
| COc1ccc(/C=N/C2=C(C#N)C(c3ccccc3)c3ccc4ccccc4c3O2)cc1 (centres undefined) | 23.6% | 8.19% (active) | 14.1% | 26.7% | 56.6% | 21.6% | 26.2% | 2.08% (active) | 29.8% | 4.68% (active) | 46.7% | 12.9% | -56.3% (active) | 24.3% | 10.3% | -6.81% (active) | 17.5% | – |
| Cn1ccnc1C(=O)/C=C/c1ccc(C(=O)Nc2ccccc2O)cc1 | -21.2% (active) | -11.9% (active) | 18.6% | 79.3% | 36.4% | 54.7% | 30.9% | -17.9% (active) | 78.9% | 23.7% | 2.47% (active) | 28.4% | 69.3% | 10.3% | 11.6% | 82.7% | 15.2% | – |
| COC12C=C/C(=C(/C(=O)OCc3ccncc3)C(=O)CCCCCCCCC3(OC)C=C/C(=C(/C(=O)OCc4ccncc4)C(=O)CCCCCCCC1)O3)O2 | -16.2% (active) | -24.7% (active) | 14.7% | -20.7% (active) | -2.29% (active) | 40.1% | -32.2% (active) | -74.3% (active) | 34.6% | 5.85% (active) | 8.61% (active) | -14.7% (active) | -53.8% (active) | 9.25% (active) | -62.2% (active) | -83.4% (active) | -77.2% (active) | -42.2% (active) |
| C1CCC([PH+](C2CCCCC2)C2CCCCC2[PH+](C2CCCCC2)C2CCCCC2)CC1.[Au].[CH-]1CCCCC1C1CCCC[N-]1 (centres undefined) | -3.06% (active) | -15.6% (active) | -6.1% (active) | -69.3% (active) | -5.17% (active) | -65.8% (active) | -38.6% (active) | -92.2% (active) | -5.47% (active) | 9.87% (active) | -45.3% (active) | -40.4% (active) | -63.1% (active) | -76.4% (active) | -40.5% (active) | -90.1% (active) | -85.2% (active) | -30.5% (active) |
| N#Cc1c(-c2ccccc2)cc(-c2ccc(Nc3nc(Nc4ccc(Cl)cc4)nc(Nc4ccc(Cl)cc4)n3)cc2)nc1N | -30.8% (active) | -45.4% (active) | 32.6% | 63.2% | -15.2% (active) | 110% | -8.08% (active) | -54% (active) | 14.4% | 53.2% | -39.5% (active) | -68.1% (active) | -34.4% (active) | -39.2% (active) | 4.99% (active) | -14.3% (active) | – | – |
| COc1ccc(/C=C(\C#N)n2nnc3cc(F)c(F)cc32)cc1 | 12.9% | 70.5% | 70.1% | 56.3% | 74% | 69.6% | 39.7% | 21.5% | 92.1% | 19.6% | 23.1% | 32.2% | -54% (active) | 14.9% | 28% | 69.3% | – | – |
| CCCCCCCCCCC(CN(CC)CC)C(O)c1ccccc1 (centres undefined) | -17.6% (active) | 9.59% (active) | 53.6% | 49.7% | 47.5% | 54.9% | 40.7% | 37.7% | 45% | 33.6% | 3.27% (active) | 61.7% | -25.1% (active) | 32.1% | 20.7% | -19.4% (active) | 8.29% (active) | – |
| CC(C)C1=NOC(=O)C1=Cc1cn(-c2ccccc2)nc1-c1ccc(F)cc1 | -17% (active) | -17.4% (active) | 60.2% | 95.2% | 94.1% | 107% | 61.3% | 64% | 49.6% | 101% | 76.9% | 121% | 77.4% | 61.2% | 32.4% | 79.8% | 69.7% | – |
| COC(=O)c1c2c(c(C)[n+]([O-])c1C)C(=O)C(NCc1cccc(OC)c1)=CC2=O | 17.6% | 33.1% | -4.96% (active) | 67.6% | -28.6% (active) | 89.6% | 12.3% | -12.1% (active) | 82.7% | 8.5% (active) | 11.5% | 57.5% | -70.6% (active) | 7.85% (active) | 1.61% (active) | 22.3% | 22% | – |
| COC(=O)/C=C1/SC(=Nc2ccc(C(F)(F)F)cc2)N(CCc2c[nH]c3ccc(O)cc23)C1=O | -35.5% (active) | -50.3% (active) | 13.9% | -25.9% (active) | -45.6% (active) | -5.47% (active) | -54.2% (active) | -31.1% (active) | 7.87% (active) | 21% | 17.3% | -32.7% (active) | 24% | 3.9% (active) | -71.9% (active) | -61.4% (active) | 18.3% | – |
| O=C1c2ccccc2-c2c1c1c(=O)[nH]c3ccccc3c1n2Cc1ccccc1 | 55.4% | 80.3% | 63.2% | 56.5% | 35% | 76.3% | 71.5% | 77.2% | -15% (active) | 67.9% | 62.6% | 29.5% | 71.1% | 79.8% | 41% | 55.4% | 71.2% | – |
| COc1ccc(-c2noc(C(=O)O)c2-c2cc(OC)c(OC)c(OC)c2)cc1 | 10.4% | 0.35% (active) | 30.4% | 87% | 76.7% | 23.5% | 47% | 9.65% (active) | 13.3% | 27.7% | 27.2% | 49.6% | -41.5% (active) | 22.4% | 19.4% | 58% | 27.9% | – |
| COc1cc(/C=C/C(=O)c2ccc(F)cc2)ccc1OCCCCOc1ccc(/C=C/C(=O)c2c(C)nc3ccccc3c2C)cc1OC | 79.2% | 79.3% | 78.3% | 108% | 76.5% | 107% | 101% | 92% | 117% | 91.4% | 92.7% | 154% | 94.4% | 102% | 90.8% | 100% | 111% | 80.1% |
| O=C1/C(=C/c2ccccc2Br)COc2ccc(O)cc21 | 10.3% | 1.71% (active) | 55.5% | 91.9% | 77.8% | 128% | 78.6% | 54.5% | 70.5% | 46.9% | 83.7% | 53.9% | 40.9% | 18.3% | 18.6% | 100% | – | – |
| CC(=O)N1N=C(c2ccc(Nc3nc(Nc4ccccc4)nc(Nc4ccccc4)n3)cc2)CC1c1cccc([N+](=O)[O-])c1 (centres undefined) | 83.8% | 68% | 92.6% | 87.6% | 91.2% | 103% | 79.4% | 98.1% | 88.6% | 94.7% | 66.4% | 111% | 96.1% | 94.9% | 95.5% | 103% | 129% | – |
| CCCn1cc2c(=O)nc3sc(Cc4ccccc4)c(C)n3c2n1 | 73.8% | 99.5% | 91.8% | 111% | 99% | 104% | 105% | 99.3% | 99.5% | 96.7% | 84.8% | 106% | 106% | 101% | 102% | 104% | 94.4% | – |
| Cc1ccccc1/C=C/C(=O)c1cccc(OCCCOc2cccc(C(=O)/C=C/c3ccccc3C)c2)c1 | 25.8% [3 µM] | -23.2% [3 µM] (active) | 101% [3 µM] | 126% [3 µM] | 84.6% [3 µM] | 109% [3 µM] | 102% [3 µM] | 99.4% [3 µM] | 99.7% [3 µM] | 101% [3 µM] | 73.2% [3 µM] | 96.7% [3 µM] | 97.7% [3 µM] | 93.3% [3 µM] | 38.2% [3 µM] | 91.2% [3 µM] | 95.4% [3 µM] | – |
